Consider 12 molecules from PubChem BioAssay (NCI).

The panel holds about 83,000 compounds, 20% with a hit somewhere; the sample as a whole holds those more often.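 Cells were grown in 96-well plates and exposed to the test compound at a single concentration for 48 hours; results are reported as percent growth, with values below 10 considered active.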 Unmarked numbers belong to inactive results. Calls of active or inactive are those of the source.

Test systems include DU-145 prostate; K-562 leukemia; MALME-3M melanoma; MDA-MB-231 breast; RXF 393 renal; SF-268 CNS; SF-295 CNS; SF-539 CNS; UACC-257 melanoma; M14 melanoma.
What all share (experiment): NCI-60 one-dose screen, 48 h (100 = growth as untreated, 0 = no growth, -100 = all killed)
What all share (details): 10 µM

Consider `COc1ccc(-c2[nH]ncc2-c2cc(OC)c(OC)c(OC)c2)cc1`, for which the growth with DU-145 prostate was -23.9% (active); in the test on K-562 leukemia, 6.11% (active); with MALME-3M melanoma, 57.2%; in the test on MDA-MB-231 breast, 4.38% (active); in the test with RXF 393 renal, 0.469% (active); with SF-268 CNS, 16%. Moreover, the growth with SF-295 CNS is -1.07% (active); in the test on SF-539 CNS, -28.1% (active); with UACC-257 melanoma, 42.6%; with M14 melanoma, 4.51% (active).

Take `Cc1cc(O)c(C2=NN(c3ccc(S(N)(=O)=O)cc3)C(c3ccc(N(C)C)cc3)C2)c(C)c1Cl` (stereo not given): the growth with DU-145 prostate is 75.2%; in the test with K-562 leukemia it was 25%; with MALME-3M melanoma, 157%; with MDA-MB-231 breast, 103%; in the test with RXF 393 renal it was 93.4%; in the test on SF-268 CNS, 72.1%. The growth with SF-295 CNS was 6.34% (active); with SF-539 CNS it was 91.6%; with UACC-257 melanoma, 97.6%; with M14 melanoma, 89.3%.

Regarding `Cc1ccc(-n2c(-c3cc4c([nH]c5ccccc54)c(-c4cccc(O)c4)n3)n[nH]c2=S)cc1`, the growth in the test with DU-145 prostate was -16.6% (active); with K-562 leukemia it was 9.64% (active); in the test on MALME-3M melanoma, 41.3%; with MDA-MB-231 breast it was -1.15% (active); in the test with RXF 393 renal, -50.5% (active); in the test with SF-268 CNS, 9.02% (active). The growth in the test on SF-295 CNS is -17.2% (active); in the test with SF-539 CNS, -27.3% (active); with UACC-257 melanoma, 2.43% (active); in the test on M14 melanoma it was -40.1% (active).

Turning to `CC(Oc1ccc(Cl)cc1)c1ccccc1` (stereo not given), the growth is 107% in the test on DU-145 prostate; 101% in the test with K-562 leukemia; 80.1% in the test on MALME-3M melanoma; 105% with MDA-MB-231 breast; 103% in the test with RXF 393 renal; 104% in the test on SF-268 CNS. Moreover, the growth was 96% in the test with SF-295 CNS, 102% in the test with SF-539 CNS, 98.9% with UACC-257 melanoma and 101% in the test with M14 melanoma.

In the case of `COc1ccc(S(=O)(=O)Nc2cc(/C=C\c3cc(OC)c(OC)c(OC)c3)ccc2OC)cc1`, the growth was -12.8% (active) with DU-145 prostate; 11.1% in the test on K-562 leukemia; 50% in the test with MALME-3M melanoma; 7.83% (active) in the test on MDA-MB-231 breast; 16.4% with RXF 393 renal; 9.24% (active) with SF-268 CNS. Also, the growth is 13% in the test with SF-295 CNS, -13% (active) in the test with SF-539 CNS, 47.7% with UACC-257 melanoma and 8.41% (active) in the test on M14 melanoma.

On to `O=C(O)CCCN1C(=O)NC2(C1=O)c1ccccc1-c1ccccc12`, for which the growth is 105% in the test on DU-145 prostate; 99% in the test with K-562 leukemia; 97.3% in the test on MALME-3M melanoma; 107% in the test on MDA-MB-231 breast; 101% with RXF 393 renal; 95.3% in the test with SF-268 CNS. Also, the growth in the test on SF-295 CNS was 95.2%; in the test on SF-539 CNS it was 99.7%; with UACC-257 melanoma it was 91.2%; with M14 melanoma it was 103%.

Regarding `O=C(Nc1ccc(Oc2ccc(Nc3nc4ccccc4s3)cc2)cc1)Nc1ccc(Cl)c(Cl)c1`, the growth was 39.1% in the test on DU-145 prostate; 21.9% in the test on K-562 leukemia; 47.9% in the test on MALME-3M melanoma; 22.8% in the test with MDA-MB-231 breast; 56.5% in the test with RXF 393 renal; 35.9% in the test with SF-268 CNS. In addition, the growth is 17.8% in the test on SF-295 CNS, 50.9% in the test on SF-539 CNS, 61.3% in the test with UACC-257 melanoma and 26.3% with M14 melanoma.

As to `O=C1CC(c2cccc(-c3cccnc3)c2)=Nc2ccc(Br)cc2N1`, the growth with DU-145 prostate was 65.8%; in the test with K-562 leukemia, 54.2%; in the test with MALME-3M melanoma, 40.9%; in the test on MDA-MB-231 breast, 43.6%; in the test on RXF 393 renal it was 40.2%; with SF-268 CNS it was 44.1%. In addition, the growth in the test with SF-295 CNS is 48.7%; in the test on SF-539 CNS, 55.7%; in the test on UACC-257 melanoma, 38.5%; in the test with M14 melanoma, 37.8%.

Regarding `COc1cc(CSc2nc3ccc(C)cc3c(=O)n2-c2ccccc2)cc(OC)c1OC`, the growth in the test with DU-145 prostate is 29.8%; with K-562 leukemia it was 10.4%; with MALME-3M melanoma it was 42.5%; in the test with MDA-MB-231 breast it was 38%; with RXF 393 renal, 14.2%; in the test with SF-268 CNS, 47.5%. Further, the growth was 32.8% in the test on SF-295 CNS, 3.56% (active) with SF-539 CNS, 50.2% in the test on UACC-257 melanoma and 17.2% in the test with M14 melanoma.

For `O=C(Nc1cccc(C(F)(F)F)c1)C(Cl)Cl`, the growth in the test on DU-145 prostate is 98.3%; in the test with K-562 leukemia it was 102%; with MALME-3M melanoma it was 94.7%; in the test with MDA-MB-231 breast, 127%; in the test on RXF 393 renal it was 104%; with SF-268 CNS, 99.4%. Besides, the growth in the test on SF-295 CNS was 90.4%; in the test with SF-539 CNS, 93.8%; with UACC-257 melanoma, 98%; with M14 melanoma, 98.8%.

Take `CCCC(C)c1ccc(OCCCCCCN2CCNCC2)cc1` (stereo not given): the growth is 38.4% in the test with DU-145 prostate; -34.1% (active) with K-562 leukemia; 37% with MALME-3M melanoma; -0.569% (active) with MDA-MB-231 breast; -13.3% (active) with RXF 393 renal; 70.4% in the test on SF-268 CNS. Besides, the growth in the test on SF-295 CNS is -6.71% (active); in the test on SF-539 CNS it was 56.1%; with UACC-257 melanoma, 79%; in the test on M14 melanoma, 57.5%.

Take `Cc1cccc2c(Nc3ccc(NS(C)(=O)=O)cc3)c3ccc([N+](=O)[O-])cc3nc12`: the growth is -15.3% (active) in the test with DU-145 prostate; 1.15% (active) in the test on K-562 leukemia; -22% (active) with MALME-3M melanoma; 61.4% in the test on MDA-MB-231 breast; -31.9% (active) with RXF 393 renal; 12.5% with SF-268 CNS. For the same molecule, the growth is -15.2% (active) with SF-295 CNS, 16.8% with SF-539 CNS, -16.3% (active) in the test on UACC-257 melanoma and 16.7% in the test on M14 melanoma.
